These results are taken from PubChem BioAssay AID743287 (Broad Institute, 2014).

About 2,300 (0.62%) of roughly 370,000 compounds were called active. For the sample, actives were picked, then their nearest neighbours and some compounds at random. Unmarked numbers belong to inactive results.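 The calls were made as follows: active = lowest replicate activation of at least 40%, so every replicate reaches that level; inactive = the rest.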

The test in a line: GLuc luminescence reporter in INS-1E cells, primary screen for activators of glucose-dependent secretion of insulin (AID 743287).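 Also: 0% = median of neutral control wells and 100% = median of IBMX positive control wells.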 Particulars: INS-1E GLuc reporter insulin secretion, 2-3 h, at 16.6 µM, active compounds read high.
As for `C[C@H]1CN([C@@H](C)CO)C(=O)c2cccc(NC(=O)Nc3ccc(F)cc3)c2O[C@H]1CN(C)S(=O)(=O)c1cn(C)cn1`, the activation was 6.95%.
On to `COCC(=O)N(C)C[C@H]1Oc2cc(C#CC(C)C)ccc2S(=O)(=O)N([C@H](C)CO)C[C@@H]1C`, for which the activation was 1.27%.
For `Cc1ccc(C(C)C)cc1OCCN1CCCC1`, the activation is 12.9%.
Take `CC(C)(C)C(=O)c1c(N)[nH]c(C(=O)c2ccccc2)c1-c1ccc(F)cc1`: the activation is 0.681%.
For the compound `COc1ccc(S(=O)(=O)N(C)C[C@H]2Oc3c(NS(=O)(=O)c4cccs4)cccc3C(=O)N([C@H](C)CO)C[C@@H]2C)cc1`, the activation was -10.4%.
Under `Cc1cc(N/C=C\C(=O)c2ccc(Cl)c(Cl)c2)no1` stands 76.1% (active).
Then `CCCN(CCC)C(=S)Nc1cc(C(=O)OC)ccc1C(=O)OC`, with 20.1%; and `COc1ccc(CCNC(=O)CSc2nnc3ccc(-c4ccncc4)nn23)cc1`, with 4.35%; and `O=C(COC(=O)c1ncc(Cl)c(Cl)c1Cl)NNC(=O)c1ccccc1`, with -6.14%.
Take `COc1ccc(C(=O)OCC(=O)Nc2cc(C)on2)cc1F`: the activation was 12.4%.
In the case of `O=C(COC(=O)c1cccc(Br)c1)Nc1cccc2c1C(=O)c1ccccc1C2=O`, the activation was 98% (active).
Under `COc1ccc(CCNC(=O)C(=O)NCc2ccccc2C)cc1OC` stands 30.4%; under `COc1ccc(S(=O)(=O)N2CCOCC2)cc1NC(=O)CSc1ncnc2ccccc12`, 14.3%; under `CN(C)CCNC(=O)c1cccc(-c2cnc3c(NC=O)cc(-c4cccc(C(F)(F)F)c4)cn23)c1`, 52.7% (active).
Take `Cc1ccc(NC(=O)C2CCN(S(=O)(=O)c3ccc4c(c3)NC(=O)CO4)CC2)cc1C`: the activation was -23%.
`CCC(=O)N1CCC2(CC1)CN(Cc1cccc(OC)c1)[C@@H](CO)c1[nH]c3cc(OC)ccc3c12`: the activation is 5.34%.
Consider `Cc1ccccc1C(=O)NC(=S)NC1CC1`, for which the activation is -11.6%.
Under `Cc1nnc(NC(=O)CSc2nc(C3CCCCC3)nc3ccccc23)s1` stands 16.1%; under `COCC(=O)Nc1ccc2c(c1)OC[C@@H](C)N(Cc1ccccc1C(=O)O)C[C@@H](C)[C@H](OC)CN(C)C2=O`, 4.87%; under `OC(c1ccc(Cl)cc1)C(CN1CCOCC1)c1ccccc1` (stereo not drawn), 225% (active).
In the case of `O=C(NC[C@@H]1[C@@H](c2ccccc2)[C@@H](CO)N1Cc1ccccn1)C1CCC1`, the activation was 1.69%.
Then `CCOC(=O)c1oc2ccccc2c1NC(=O)c1cccs1`, with 77.1% (active).
Then `O=C(COC(=O)/C=C/c1ccc(Cl)cc1)NC1CCS(=O)(=O)C1` (stereo not drawn), with 14.8%; and `O=C(COC(=O)Cn1cnc2ccccc21)Nc1cccc2c1C(=O)c1ccccc1C2=O`, with 4.13%; and `C[C@H](CO)N1C[C@H](C)[C@@H](CN(C)C)Oc2ncc(-c3cccc(F)c3)cc2C1=O`, with -1.15%.
`COc1ccc(S(=O)(=O)N(C)CC(=O)Nc2ccc3c(c2)OCCO3)cc1OC`: the activation is 79.4% (active).
For `COC(=O)c1c(C)oc(C)c1S(=O)(=O)Nc1ccc(C(C)C)cc1`, the activation was 52.6% (active).
For the compound `O=C(Nc1ccccc1F)N[C@H]1C=C[C@H](CC(=O)N2CCCCC2)O[C@H]1CO`, the activation was -5.96%.
Under `COc1cccc2cc(C(=O)NCc3ccc(C)cc3)c(=N)oc12` stands 12.3%.
Under `Cc1ccc(C)c(NC(=O)C2CCCN2C(=O)OC(C)(C)C)c1` (stereo not drawn) stands -3.08%; under `O=C(C[C@@H]1CC[C@H](NC(=O)C2CC2)[C@@H](CO)O1)NCc1ccncc1`, -4.07%; under `O=S(=O)(NCC[C@H]1CC[C@@H](NS(=O)(=O)c2cccc(Cl)c2)[C@@H](CO)O1)c1cccc(F)c1`, -5.04%.
As to `Nc1[nH]c(C(=O)c2ccccc2)c(-c2ccncc2)c1C(=O)NCc1cccc2ccccc12`, the activation is 49.2% (active).
In the case of `COc1ccc(COC(=O)c2n[nH]c3ccccc23)cc1F`, the activation is -12.2%.
Under `N#Cc1cccc(-c2ccc([C@H]3[C@@H](CO)N[C@@H]3CNC(=O)C3CCC3)cc2)c1` stands 7.07%; under `CCSc1ncnc2c(C#N)c3n(c12)CCCCC3`, 47.4% (active).
With `CN(CCC(=O)Nc1cc(S(=O)(=O)N(C)C)ccc1Cl)CC(=O)Nc1ccc(F)cc1`, the activation is -1.06%.
For `CNc1nc(-c2ccccc2)cc(-c2ccccc2)n1`, the activation is 50.3% (active).
Then `Cc1cc(NC(C)C)n2c(nc3ccccc32)c1C#N`, with 4.84%; and `Cc1ccccc1-c1ccc([C@H]2[C@@H](CO)N3C(=O)CN(C(=O)c4cccnc4)C[C@@H]23)cc1`, with -14.5%; and `CCOc1ccc(CCNC(=O)COC(=O)C2CCN(S(=O)(=O)c3ccccc3)CC2)cc1OCC`, with 22%.
Turning to `COC(=O)C[C@H]1C=C[C@H](NC(=O)Nc2ccc(C(F)(F)F)cc2)[C@@H](CO)O1`, the activation was 15.4%.
As for `CO[C@H]1CN(C)C(=O)c2cc(NS(C)(=O)=O)ccc2OC[C@@H](C)N(C(=O)NC(C)C)C[C@@H]1C`, the activation was 8.6%.
For the compound `Cc1cccc(CS(=O)(=O)c2ncc(Cl)c(C(=O)Nc3ccc(F)cc3)n2)c1`, the activation was 44.8% (active).
Take `COc1cccc(C(=O)OCc2cc(=O)oc3c(C)c(C)ccc23)c1OC`: the activation is 8.16%.
Under `CC(=O)Nc1cc(-c2ccc(N3CCN(C)CC3)cc2)cn2c(-c3cccc(C(=O)N(C)C)c3)cnc12` stands 40.3% (active).
Under `CC1CC(=S)Nc2ccccc2N1Cc1ccccc1` (stereo not drawn) stands -14.5%.
On to `CC(C)C(C(=O)NCc1ccco1)N(CC1CCCO1)C(=O)CNS(=O)(=O)c1ccc(F)cc1` (stereo not drawn), for which the activation was 47.3% (active).
Under `O=C(CSc1nc2ccccc2c(=O)n1CCCO)NC1CC1` stands 4.63%; under `CC[C@@H]1CC2=C(C(=O)OC(C)(C)O2)[C@@H](CC)O1`, -0.455%; under `CCCSc1nc2[nH]ncc2c(=O)[nH]1`, 53.9% (active).
As for `CNC[C@H]1Oc2ccc(NS(=O)(=O)c3ccccc3)cc2CC(=O)N([C@H](C)CO)C[C@@H]1C`, the activation is 3.16%.
With `CCOc1ccc(C(C)NC(=O)CN2C(=O)NC3(CCCCC3)C2=O)cc1OCC` (stereo not drawn), the activation is 5.62%.
Then `O=C(Nc1ccc(F)cc1)N1CC(=O)N2[C@H](CO)[C@H](c3ccc(C#Cc4ccccc4)cc3)[C@H]2C1`, with -21.6%; and `Cc1ccc(-c2cc(=O)[nH]c(NCc3ccccc3)n2)cc1`, with 0.61%; and `O=C(NCCc1ccccc1)c1c[nH]c2ccc(F)cc2c1=O`, with -9.34%.
As for `COCc1cc(=O)n2[nH]c(C)c(-c3ccccc3)c2n1`, the activation was -1.45%.
For the compound `O=C(Nc1ccc(CN2CCOCC2)cc1)c1cc(Cl)ccc1Cl`, the activation is -0.035%.
As for `O=C(CC1CC1)N1[C@@H](CO)[C@H](c2ccccc2)C12CN(Cc1cccnc1)C2`, the activation is 2.36%.
Take `Cc1ccc(S(=O)(=O)N(C)C[C@@H]2Oc3ccc(NC(=O)C4CCCCC4)cc3CC(=O)N([C@@H](C)CO)C[C@H]2C)cc1`: the activation is -11.4%.
Regarding `COC(=O)c1ccc(C(=O)Nc2cc(Cl)ccc2Cl)cc1NC(=O)c1ccccc1C`, the activation was 82.6% (active).
Under `O=C(c1cnccn1)N1CC(=O)N2[C@H](C1)[C@@H](c1ccc(C3=CCCCC3)cc1)[C@@H]2CO` stands -9.9%; under `CCOC(=O)c1c(NC(=O)C2CCN(S(=O)(=O)c3ccc(Cl)cc3)CC2)sc2c1CCCC2`, -4.47%; under `COc1cccc(NC(=O)N[C@H]2C=C[C@@H](CC(=O)Nc3ccc(-c4ccccc4)cc3)O[C@@H]2CO)c1`, 58.9%.
For the compound `COCC(=O)N(C)C[C@@H]1Oc2cc(C#CC3CC3)ccc2S(=O)(=O)N([C@H](C)CO)C[C@H]1C`, the activation is 5.41%.
Then `COc1ccc(NC(=O)Nc2ccc3c(c2)C(=O)N([C@@H](C)CO)C[C@@H](C)[C@@H](CN(C)C(=O)Nc2ccc(F)cc2)OCCCC[C@@H](C)O3)cc1`, with -7.03%.
On to `O=c1c2ccccc2ncn1CCc1ccncc1`, for which the activation is 2.05%.
On to `CC(=O)Nc1ccc2c(c1)CC(=O)N(C)C[C@H](C)[C@H](CN(C)S(C)(=O)=O)O2`, for which the activation was 17.7%.
Under `C/C=C/c1ccc2c(c1)O[C@@H](CN(C)C(=O)c1ccncc1)[C@@H](C)CN([C@H](C)CO)S2(=O)=O` stands 9.46%; under `COc1ccc2c3c(n(C)c2c1)[C@H](CO)N(Cc1ccccc1)CC31CCN(C)CC1`, 15.2%.
Under `CN1CCCc2nc(-c3ccccc3)ccc21` stands 15.2%; under `CCCc1cc(=O)n2[nH]c(C)c(-c3ccc(Cl)cc3)c2n1`, 43.7% (active); under `C#CC(CCN1CCCCC1)(OC)c1ccccc1` (stereo not drawn), 17.7%.
Under `C[C@@H]1CN([C@@H](C)CO)C(=O)c2cc(NC(=O)Nc3ccccc3)ccc2O[C@H]1CN(C)S(=O)(=O)c1ccccc1` stands 6.36%; under `CCC1OC(c2ccc([N+](=O)[O-])cc2)=Nc2ccccc21` (stereo not drawn), 0.826%; under `O=C(CN1CCCCCC1)Nc1ccc(Br)cc1[N+](=O)[O-]`, 7%.
For the compound `COc1ccc(-c2ccccc2[C@@H]2[C@@H](C#N)N(C(=O)NC3CCCC3)[C@H]2CO)cc1`, the activation is -19.5%.
Under `COc1cccc(-n2nc(C(=O)N3CCN(Cc4ccccc4)CC3)c3ccccc3c2=O)c1` stands -2.64%.
